Screening results: PubChem, Broad Institute
PGC1a acetyl inh: modulators of PGC1a acetylation | U2OS PGC1a acetylation, AlphaScreen anti-acetyl-lysine; with virally co-expressed GCN5 acetyltransferase | inhibition, % at 15.6 µM | 350,000 tested, 0.17% active | AID 651687;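 active = every replicate shows inhibition of at least 40%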;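 note: 0% = neutral control wells and 100% = positive control wells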
C2C12 statin: protects C2C12 myotubes from simvastatin toxicity; ATP luminescence, 48 h; scaled: DMSO 0, geranylgeraniol control 100; rescue of ATP level, % at 7.49 µM; 330,000 tested, 0.78% active;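 active = mean ATP rescue above about 67%, or every replicate alone reaching that limit, limit read from the data, passing the limit was not always enough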;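 note: myotubes were challenged with 10 µM simvastatin during compound exposure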
PvdQ acylase: blocks Pseudomonas aeruginosa PvdQ acylase activity | inhibition, % at 10 µM | purified PvdQ acylase, fluorescence plate reader | 340,000 tested, 0.063% active; in the data active = inhibition above about 30%, passing the limit was not always enough;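 note: 0% = vehicle neutral wells and 100% = reference inhibitor wells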
DENV2 CPE rescue: protects cells from dengue virus 2 cytopathic effect | CPE inhibition, % at 9.99 µM | 350,000 tested, 1.7% active | DENV2-infected cells, cytopathic effect rescue, plate reader; in the data active = CPE inhibition above about 20%, passing the limit was not always enough; tested in BHK-21 cells;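 note: 0% = median of neutral control wells and 100% = median of positive control wells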
miR122 inh: blocks miR-122 activity in Huh7 sensor cells. 340,000 tested, 0.3% active. Huh7 miR-122 Renilla luciferase sensor, 48 h; neutral wells = 0, positive control = 100. activation (reporter increase), % at 12.5 µM;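 active = mean replicate activation score at least 90 and every replicate individually at or above 90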;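 note: higher luciferase means less miR-122 activity so hits act as miR-122 inhibitors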
* hit, by the source's call; ? = inconclusive; / = no result shown; [ ] = another dose, or the depositor's remark. In the library only some 2.2% were active in any assay of this set; here they are far more common.

SMILES | PGC1a acetyl inh | C2C12 statin | PvdQ acylase | DENV2 CPE rescue | miR122 inh
C(=C\c1ccccc1)/CN1CCN(Cc2ccc3c(c2)OCO3)CC1 | 4 | 8 | -7 | -1 | -2
CO[C@H]1CN(C)C(=O)c2cc(NC(=O)C3CCC3)ccc2OC[C@@H](C)N(Cc2ccncc2)C[C@@H]1C | -1 | 3 | / | 52* | 5[16.7 µM]
Cc1ccc2ccccc2c1C(O)c1ncc(-c2ccccc2F)[nH]1 (centres undefined) | 7 | 17 | / | ? | 175*
CCOc1ccccc1NC(=O)c1ccc(OCC)c([N+](=O)[O-])c1 | / | / | 1 | 5 | /
O=C(NC1CCCC1)N1CC(=O)N2[C@H](CO)[C@@H](c3ccc(-c4cccc(F)c4)cc3)[C@H]2C1 | 1 | / | / | 3 | /
C[C@H]1CCCCO[C@H](CN(C)C(=O)C2CCCCC2)[C@@H](C)CN([C@@H](C)CO)C(=O)c2cc(NC(=O)Cc3ccccc3)ccc2O1 | 0 | 80* | / | 19 | -10[16.7 µM]
Cc1cc(C)c2c(c1)/C(=N/NS(=O)(=O)c1ccc(Br)cc1)CCC2 | -5 | 18 | -15 | / | 1
CCCC(=O)Nc1ccc2c(c1)C(=O)N(C)[C@@H]1CC[C@@H](CC(=O)NCCCN(C)C)O[C@H]1CO2 | 2 | 3 | / | 16 | -1[16.7 µM]
C[C@@H]1CN([C@H](C)CO)C(=O)c2cc(NS(=O)(=O)c3cn(C)cn3)ccc2O[C@@H]1CN(C)Cc1ccc(-c2ccccc2)cc1 | -1 | 36 | / | -9 | 3[16.7 µM]
COc1ccc(Nc2ccnc3ccccc23)cc1 | 51* | / | 10 | / | 1
Cc1nnc(SCC(=O)Nc2ccccc2F)n1Cc1ccco1 | -1 | 32 | 2 | 64* | 0
NC(=O)CC(NC(=O)c1ccccc1)c1ccc(NCCc2cccc(F)c2)c([N+](=O)[O-])c1 (centres undefined) | / | -12 | 6 | 39* | -6
COc1ccc2c3c([nH]c2c1)[C@@H](CO)N(Cc1cccc(F)c1)CC31CN(C(C)=O)C1 | 16 | / | / | 6 | /
Cc1ccc(S(=O)(=O)N2CC[C@@H]3[C@H]2c2cc(-c4ccccc4F)ccc2N[C@@H]3CO)cc1 | 2 | 30 | / | 2 | 18[16.7 µM]
CC=Cc1ccc2n(c1=O)C[C@H]1[C@H](CO)[C@@H](C(=O)N3CCC(Cc4ccccc4)CC3)N(C)[C@@H]21 (mixture of isomers) | / | -14 | / | / | /
Fc1cccc(-c2c(-c3ccccc3)ncc3cc(F)ccc23)c1 | -2 | 23 | -3 | 16 | 0
O=C1SCCC1NS(=O)(=O)c1ccc([N+](=O)[O-])cc1 (centres undefined) | 5 | / | -3 | 3 | -1
CO[C@@H]1CN(C)C(=O)c2ccc(NC(=O)C3CCC3)cc2OC[C@@H](C)N(C)C[C@@H]1C | / | 2 | / | -3 | -2[16.7 µM]
O=C(C[C@H]1CC[C@@H](NC(=O)C2CCC2)[C@H](CO)O1)NC1CCCCC1 | 10 | 1 | / | 14 | /
COc1ccc(NC(=O)Nc2ccc3c(c2)CC(=O)N([C@H](C)CO)C[C@H](C)[C@@H](CN(C)S(=O)(=O)c2cn(C)cn2)O3)cc1 | -10 | 19 | / | 22* | 5[16.7 µM]
COC(=O)/C(=C\Nc1cccc(Cl)c1C)c1ncc(C(F)(F)F)cc1Cl | 41* | / | -4 | / | -1
CCCCCc1ccc(-c2cn(CCc3c[nH]c4ccccc34)nn2)cc1 | / | 33 | -9 | / | /
C[C@@H]1CN([C@@H](C)CO)C(=O)c2cc(NC(=O)CCN3CCOCC3)ccc2O[C@@H]1CN(C)S(=O)(=O)c1ccc(Cl)cc1 | 3 | 21 | / | 11 | 31[16.7 µM]
Nc1cccc2c1C(=O)N(C(=O)c1cccc(S(=O)(=O)N3CCCC3)c1)C2=O | -8 | 138* | -13 | / | -3
O=C(C[C@H]1CC[C@@H](NC(=O)Nc2ccc3c(c2)OCO3)[C@H](CO)O1)NCc1ccc2c(c1)OCO2 | 3 | 13 | / | -7 | /
SMILES | PGC1a acetyl inh | C2C12 statin | PvdQ acylase | DENV2 CPE rescue | miR122 inh
COc1ccc(S(=O)(=O)Nc2ccc3c(c2)CC(=O)N([C@@H](C)CO)C[C@@H](C)[C@H](CN(C)C(=O)NC(C)C)O3)cc1 | 4 | 3 | / | 35* | -7[16.7 µM]
CCCCC[C@H]1CN(CCc2ccccc2)C(=O)[C@@H]1CC(=O)NCc1ccc(OC)cc1 | -3 | 22 | -7 | 24* | 0
COc1ccccc1NC(=O)N(C)C[C@@H]1Oc2ncc(C#CCN(C)C)cc2C(=O)N([C@@H](C)CO)C[C@H]1C | -7 | -4 | / | 1 | 1[16.7 µM]
O=C(C[C@H]1C=C[C@H](NC(=O)c2ccccc2)[C@H](CO)O1)NCc1ccc(Oc2ccccc2)cc1 | -1 | / | / | 31* | /
CCCN1C[C@H](C)[C@@H](OC)CN(C)C(=O)c2cc(NC(=O)Nc3ccccc3F)ccc2OC[C@H]1C | 9 | 9 | / | 29* | /
CCOc1cccc(CNc2ccc(O)cc2)c1OCc1ccc(Cl)cc1Cl | -8 | 15 | -22 | / | -4
CCOc1ccc(N(CC(=O)NCc2ccco2)S(=O)(=O)c2ccc(OC)c(OC)c2)cc1 | -8 | 108* | -6 | / | 7
O=C(NCCN1CCCC1)[C@H]1[C@H](CO)[C@H]2Cn3c(cccc3=O)[C@@H]1N2C(=O)NC1CCCC1 | / | / | / | 23* | /
CCc1ccc(NC(=O)C2CCCN(S(=O)(=O)c3cccs3)C2)cc1 (centres undefined) | -5 | -34 | -5 | 13 | -1
OC[C@H]1[C@H](c2ccc(-c3ccc(F)cc3)cc2)[C@H]2CN(Cc3ccccn3)CCCCN21 | -10 | / | / | 10 | 28[16.7 µM]
N#C[C@H]1[C@@H](c2ccccc2-c2ccccc2)[C@@H](CO)N1C(=O)NC1CCCCC1 | -1 | / | / | -15 | /
CC(=O)N1CCOc2ccc(S(=O)(=O)NCCc3cccc(C)c3)cc21 | 1 | 9 | -7 | 9 | 116*
CCN(CC)c1ccc(NC(=O)COc2ccccc2C#N)cc1S(=O)(=O)Nc1ccc(OC)cc1 | / | / | 3 | / | -3
C[C@H]1CN([C@@H](C)CO)C(=O)Cc2cc(NS(C)(=O)=O)ccc2O[C@H]1CN(C)S(=O)(=O)c1ccc(F)cc1 | 4 | -11 | / | 23* | 14[16.7 µM]
COc1ccc(S(=O)(=O)Nc2ccc3c(c2)C(=O)N([C@@H](C)CO)C[C@H](C)[C@@H](CN(C)Cc2ccc4c(c2)OCO4)OCCCC[C@@H](C)O3)cc1 | -5 | -200 | / | 24* | -6[16.7 µM]
CN1CCN(C(=O)CCNC(=O)Cn2ccc3ccccc3c2=O)CC1 | 25 | 1 | 4 | / | -5
O=C(C[C@@H]1C[C@@H]2c3cc(NC(=O)C4CCC4)ccc3O[C@@H]2[C@@H](CO)O1)NCc1ccc(-c2ccccc2)cc1 | 80* | -16 | / | 4 | -5[16.7 µM]
COc1ccccc1N1CCN(C(=O)Cn2c(=O)oc3cc(S(=O)(=O)N4CCCC4)ccc32)CC1 | -13 | -1 | -7 | 33* | -3
CC(C)(C)NC(=O)c1ccc(Sc2ccccc2)c([N+](=O)[O-])c1 | 81* | / | -4 | / | -1
O=C(N[C@@H]1C[C@@H]2O[C@@H](CO)CC[C@@H]2O[C@@H]1CCc1ccc(C#Cc2ccccc2)cc1)c1ccccn1 | -19 | / | / | 11 | /
CCC(=O)Nc1ccc2c(c1)C(=O)N(C)[C@@H]1CC[C@H](CC(=O)N[C@@H](C)c3ccccc3)O[C@H]1CO2 | -4 | -9 | / | 62* | 0[16.7 µM]
